Bioassay records from PubChem.
Only some compounds are listed: those with a hit (about 7.8% of all), similar ones and a draw of the others.
PK Bst = Pyruvate Kinase; purified pyruvate kinase, luminescence ATP production; ribose 5-phosphate activator present at AC10; Potency, µM; 51,000 tested, 1.2% active; AID 361, 2006; in the data active = potency below about 11 µM; inconclusive = mostly about 12 µM to 25 µM;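 the screen sought inhibitors and activators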;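 also: scaled between full activation by ribose 5 phosphate and full inhibition by luteolin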
Luciferase inh = qHTS Assay for Inhibitors of Firefly Luciferase; 72,000 tested, 2.2% active; purified firefly luciferase, luminescence, 8 min; Potency, µM (highest dose often 57.1 µM), inactives show at the top dose activity change, negative = inhibition, actives largely listed as inhibitors; AID 411, 2009; also: % is scaled to controls: 0 for no effect and ±100 for the full control effect; nearly all actives have a fitted effect of over 40% in size
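Inhibition of light generation by firefly luciferase from ATP and luciferin was profiled with concentration-response curves per sample, ATP held at 10 uM within the enzyme's linear range. Plates were read by luminescence after an 8-minute ambient incubation.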
HEK293 cAMP cs = qHTS Assay for Agonists of the Thyroid Stimulating Hormone Receptor: Activators of Intracellular cAMP Concentrations in Parental HEK 293; parental HEK293 CNG cAMP sensor, membrane potential fluorescence; Potency, µM (highest dose often 57.1 µM), for inactives: at the highest dose activation, usual class: activators; 73,000 tested, 2.5% active; also: % of control where 0% means no effect; nearly all actives have a fitted effect of over 55% in size
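Parental HEK 293 cells stably expressing a modified CNG channel (no TSHR) report cAMP rise as membrane depolarization. Membrane potential dye with 100 uM RO 20-1724 was loaded for 60 min at room temperature, then compound added for 30 min; fluorescence read at 590 nm.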
TSHR agonist = qHTS Assay for Agonists of the Thyroid Stimulating Hormone Receptor; HEK293-CNG-TSHR cells (CNG channel as cAMP sensor), membrane potential dye, cAMP; 73,000 tested, 0.48% active; Potency, µM (top dose mostly 57.1 µM), inactives show top-dose activation, usual class: activators; Thyrotropin receptor (Homo sapiens), P16473; AID 926, 2007; active = well fitted activation curve with a large enough effect in the main read-out, with a control signal flat, not every such curve was filed as active; inconclusive = small, poorly fitted or top-dose-only effect, or a change in a side signal; inactive = no such curve, though single readings can be large or run the other way; % of control where 0% means no effect;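 also: the control signal comes from parental cells without the receptor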
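HEK 293 cells stably expressing TSHR and a cAMP-gated CNG channel; parental CNG-only cells as counterscreen. Cells preloaded 60 min with membrane potential dye plus 100 uM RO 20-1724, then compound 30 min; fluorescence read at 590 nm.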
ALOX15 inhib = qHTS Assay for Inhibitors of 15-hLO (15-human lipoxygenase) | Polyunsaturated fatty acid lipoxygenase ALOX15 (Homo sapiens), P16050 | purified 15hLO-1, xylenol orange hydroperoxide absorbance | Potency, µM (titrated, usually from 57.1 µM), inactives show at the highest dose activity change, negative = inhibition, most hits filed as inhibitors | 74,000 tested, 1.4% active | AID 887, 2007; also: % is scaled to controls: 0 for no effect and ±100 for the full control effect; nearly all actives have a fitted effect of over 55% in size
Target sequence (P16050 whole entry, looked up): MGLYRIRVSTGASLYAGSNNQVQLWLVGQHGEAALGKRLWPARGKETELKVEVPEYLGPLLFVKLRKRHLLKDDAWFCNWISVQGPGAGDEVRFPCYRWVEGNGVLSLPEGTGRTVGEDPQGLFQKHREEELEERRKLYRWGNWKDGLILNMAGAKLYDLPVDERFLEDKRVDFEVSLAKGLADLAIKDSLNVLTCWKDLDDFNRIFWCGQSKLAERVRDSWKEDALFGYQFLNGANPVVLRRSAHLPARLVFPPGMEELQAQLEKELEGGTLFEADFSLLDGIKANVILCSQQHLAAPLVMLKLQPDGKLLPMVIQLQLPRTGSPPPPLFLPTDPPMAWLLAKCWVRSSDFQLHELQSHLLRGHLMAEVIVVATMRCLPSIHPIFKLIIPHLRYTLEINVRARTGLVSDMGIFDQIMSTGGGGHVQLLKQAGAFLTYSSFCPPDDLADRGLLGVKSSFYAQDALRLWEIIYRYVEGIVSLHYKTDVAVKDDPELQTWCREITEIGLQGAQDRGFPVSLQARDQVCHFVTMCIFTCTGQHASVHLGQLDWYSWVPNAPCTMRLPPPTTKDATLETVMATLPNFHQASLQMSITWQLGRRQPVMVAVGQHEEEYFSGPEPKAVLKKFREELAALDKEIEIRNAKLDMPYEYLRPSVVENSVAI
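Hydroperoxide formed from arachidonic acid (50 uM) by purified human 15hLO-1 (40 nM) oxidizes ferrous iron, and the ferric-xylenol orange complex is read at 573 versus 405 nm. Compounds were preincubated 15 min; reaction ran 6 min at room temperature.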
Tau fil binding = qHTS Assay for Tau Filament Binding; AID 596, 2007; Microtubule-associated protein tau (Homo sapiens), P10636; Potency, µM (series often up to 57.1 µM), for the others: at the highest dose activity change, negative = inhibition; 71,000 tested, 2% active; recombinant tau filaments, thioflavin S fluorescence, 15 h; filaments grown with octadecylsulfate alongside compound;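 also: % is scaled to controls: 0 for no effect and ±100 for the full control effect; actives lower thioflavin S fluorescence by blocking filaments or displacing dye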
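His-tagged recombinant human tau (exons 2, 3, 10; 1 uM final) fibrillized with 30 uM sodium octadecylsulfate, 15 h at 37 C, in pH 7.4 HEPES buffer with 10 uM thioflavine S and 5 mM DTT. Reduced ThS fluorescence (450/510 nm) marks activity.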
An asterisk follows results filed as active; ! = not confirmed by another sample; [ ] = another dose, or the depositor's remark. Unless noted, calls follow the shape of the dose curve; as a rule, active = well fitted curve in the direction sought with a large enough effect; inconclusive = small, poorly fitted or top-dose-only effect, or another doubt; inactive = no such curve, though single readings can be large; an effect the other way counts as inactive or inconclusive. Potency is read from the fitted curve at half-maximal effect.

How did COc1cc(OC)cc(C(=O)N(Cc2nc(-c3cccc(C)c3)no2)C(C)C)c1 do in these assays?
PK Bst: >57; Luciferase inh: 0%; HEK293 cAMP cs: 32µM*; TSHR agonist: inconclusive; ALOX15 inhib: -8%; Tau fil binding: 4%

Results for Cc1cc(NCCN2CCOCC2)n2ncc(-c3ccccc3)c2n1 ?
Luciferase inh: 20µM*; HEK293 cAMP cs: -13%; TSHR agonist: 0%; ALOX15 inhib: 9%; Tau fil binding: -14%

How did Cc1ccc(C(=O)Nc2nc3ccc(S(C)(=O)=O)cc3s2)s1 do in these assays?
PK Bst: inactive; Luciferase inh: 3.2µM*; HEK293 cAMP cs: 17%; ALOX15 inhib: 0%; Tau fil binding: -8%

Results for CC/C=C\CC[C@H](O)C1=CCCCC1=O ?
Luciferase inh: 3%[11.4 µM]; HEK293 cAMP cs: -3%[11.4 µM]; TSHR agonist: 0%[11.4 µM]; ALOX15 inhib: 3%[11.4 µM]

Results for Cc1cccc(CNc2ncnc3ccc(-c4ccoc4)cc23)c1 ?
Luciferase inh: 1%[2.29 µM]; HEK293 cAMP cs: 32µM*; TSHR agonist: inconclusive; ALOX15 inhib: -1%; Tau fil binding: 0%

How did COc1cc(OC)c(C#N)c(S(=O)Cc2ccccc2)c1 (stereo not drawn) do in these assays?
PK Bst: >57; Luciferase inh: 1%; HEK293 cAMP cs: 5%; TSHR agonist: 5%[11.4 µM]; ALOX15 inhib: 6%; Tau fil binding: 2%

How did Clc1ccccc1C(c1ccccc1)(c1ccccc1)n1ccnc1 do in these assays?
Luciferase inh: 5%[25.5 µM]; HEK293 cAMP cs: 21%[25.6 µM]; TSHR agonist: 40µM*!; ALOX15 inhib: -24%; Tau fil binding: 15%[25.6 µM]

How did CCC/C=C(\CCC)C(NC(=O)c1ccccc1)c1ccc(C(=O)OC)cc1 (stereo not drawn) do in these assays?
HEK293 cAMP cs: 3.2µM*; TSHR agonist: inconclusive; Tau fil binding: 0%

What do the screens show for `Cc1cc2oc(=O)cc(CN3CCCCC3C)c2c(C)c1Cl` (stereo not drawn)?
PK Bst: >57; Luciferase inh: 2%; HEK293 cAMP cs: 25µM*; TSHR agonist: inconclusive; ALOX15 inhib: -11%; Tau fil binding: -19%

Results for O=C(NCCN1C(=O)C2C3C=CC(C3)C2C1=O)Nc1ccccc1O (stereo not drawn) ?
Luciferase inh: inconclusive; HEK293 cAMP cs: 22%; TSHR agonist: 3%; ALOX15 inhib: 3%; Tau fil binding: -2%

How did CCN1CCN(c2cc(C)c3cc(NC(=O)c4ccncc4)ccc3n2)CC1 do in these assays?
Luciferase inh: 0%; HEK293 cAMP cs: -5%; TSHR agonist: -3%; ALOX15 inhib: -7%; Tau fil binding: 16µM*

How did COc1ccc(/C=C/C(=O)c2ccc(O)cc2O)cc1OC do in these assays?
ALOX15 inhib: 16µM*

What do the screens show for `N#Cc1cc2c([nH]c1=S)CCCCCC2`?
HEK293 cAMP cs: -5%; TSHR agonist: 4%; ALOX15 inhib: inconclusive

How did CN1C=CC=C/C1=C(\C#N)c1nc2ccccc2[nH]1 do in these assays?
PK Bst: >57; Luciferase inh: -25%; HEK293 cAMP cs: -10%; TSHR agonist: -1%; ALOX15 inhib: -8%; Tau fil binding: 32µM*

How did CCOC(=O)c1ccc(N2CSC3=C(C#N)C(c4cccs4)CC(=O)N3C2)cc1 (stereo not drawn) do in these assays?
Luciferase inh: -2%; HEK293 cAMP cs: -1%; TSHR agonist: 10%; ALOX15 inhib: 13µM*; Tau fil binding: 4%

What do the screens show for `COc1ccccc1OCc1nc2ccccc2[nH]1`?
Luciferase inh: inconclusive; HEK293 cAMP cs: 5%; TSHR agonist: -6%; ALOX15 inhib: 7%; Tau fil binding: -12%

Results for CN1CCN(CCCN2c3ccccc3Sc3ccc(Cl)cc32)CC1 ?
PK Bst: >26; Luciferase inh: 0%[25.5 µM]; HEK293 cAMP cs: inconclusive; TSHR agonist: inconclusive; ALOX15 inhib: inconclusive; Tau fil binding: inconclusive

What do the screens show for `O=C1CCN2C=Nc3cccc4ccc1c2c34`?
PK Bst: inconclusive; Luciferase inh: 1%; HEK293 cAMP cs: -9%; TSHR agonist: 1%[11.4 µM]; ALOX15 inhib: -8%; Tau fil binding: inactive

How did C=C(C)COc1ccc2c(C)c(CC(=O)OC)c(=O)oc2c1C do in these assays?
PK Bst: inactive; Luciferase inh: 16µM*; HEK293 cAMP cs: inconclusive; TSHR agonist: inconclusive; ALOX15 inhib: -4%; Tau fil binding: 28%

What do the screens show for `COc1cccc(Cn2c(-c3nonc3N)nc3ccccc32)c1`?
PK Bst: >57; Luciferase inh: 0%; HEK293 cAMP cs: 25µM*; TSHR agonist: inconclusive; ALOX15 inhib: -24%; Tau fil binding: 33%

What do the screens show for `Cc1ccccc1-n1c(SC/C(O)=C(\C#N)c2nc3ccccc3[nH]2)nnc1-c1ccncc1`?
Luciferase inh: 1%; HEK293 cAMP cs: inconclusive; TSHR agonist: inconclusive; ALOX15 inhib: inconclusive; Tau fil binding: 12%

What do the screens show for `O=C(CSc1ccc2nnc(-c3ccccc3)n2n1)N1CCCCC1`?
PK Bst: >57; Luciferase inh: 1%; HEK293 cAMP cs: 4%; TSHR agonist: 7%; ALOX15 inhib: 2%; Tau fil binding: 2%

Results for O=C1CS/C(=N\C(=O)N2c3ccccc3Sc3ccccc32)N1 ?
Luciferase inh: -3%; HEK293 cAMP cs: -5%[11.4 µM]; TSHR agonist: -7%[11.4 µM]; ALOX15 inhib: inconclusive; Tau fil binding: 3.2µM*

What do the screens show for `CCCCOc1ccc(N2C(=O)CC(N(O)c3ccccc3)C2=O)cc1` (stereo not drawn)?
PK Bst: >57; Luciferase inh: 0%; HEK293 cAMP cs: -11%; TSHR agonist: -24%; ALOX15 inhib: -2%; Tau fil binding: -18%

What do the screens show for `O=C(c1cnccn1)N1CCC[C@@]2(CCN(C(c3ccccc3)c3ccccc3)C2)C1`?
Luciferase inh: 2%[11.4 µM]; HEK293 cAMP cs: inconclusive; TSHR agonist: inconclusive; ALOX15 inhib: 2%; Tau fil binding: 2%

Results for O=C(NCCN1CCOCC1)c1ccc(-n2c(=O)c(=O)[nH]c3ccccc32)cc1 ?
HEK293 cAMP cs: -11%; TSHR agonist: -7%; ALOX15 inhib: -7%
